Data on 40 compounds can be found in PubChem BioAssay (Tox21).

Results filed as inconclusive are left out. Activity calls are given as the source filed them. The call rests on the fitted dose curve; in most records, active means well fitted cell-killing curve with a large enough effect in the repeat runs; inconclusive means weak or mixed curves, or effect the other way; inactive means no such curve, though single readings can be large or run the other way.
On the % scale 0 is the no-effect control and ±100 the full control effect; potency means the concentration at half of the fitted maximal effect.

The test can be described thus: qHTS assay to identify small molecule agonists of the farnesoid-X-receptor (FXR) signaling pathway - cell viability counter screen (AID 743218). Further: nearly all actives have a fitted effect of over 45% in size. As to conditions: FXR-bla HEK293T viability, CellTiter-Glo luminescence, 16 h; series mostly up to 62.6 µM; viability change, negative = cytotoxic: at the top concentration. The source says: U.S. Tox21 Program National Center for Advancing Translational Sciences [NCATS] NIH Chemical Genomics Center [NCGC] U.S. Environmental Protection Agency [EPA] National Institutes of Environmental Health Sciences [NIEHS] National Toxicology Program [NTP] U.S. Food and Drug Administration [FDA] Tox21 Assay Overview: The farnesoid-X-receptor (FXR), a nuclear hormone receptor, is highly expressed in liver, intestine, kidney and adrenal cortex. Natural ligands of FXR are the bile acids (Cholic acid, Chenodeoxy cholic acid etc). FXR is an important regulator of diverse metabolic pathways, including the bile acid homeostasis, lipid and glucose metabolisms. FXR regulates the expression of target genes by binding either as a monomer or as a heterodimer with the retinoid X receptor (RXR). Numerous studies have reported that FXR exerts protective function during cholestasis, diabetes, liver regeneration, and cancer. To identify compounds that activate FXR signaling, GeneBLAzer FXR-UAS-bla HEK 293T cell line (Invitrogen, Carlsbad, CA) containing a beta-lactamase reporter gene under the control of a UAS response element was used to screen the Tox21 10K compound library. The cytotoxicity of the Tox21 compound library against the FXR-bla cell line was tested in parallel by measuring the cell viability using CellTiter-Glo assay in the same wells.
Tox21 Assay Protocol Summary: FXR-bla cells were dispensed at 5000 cells/5uL/well in 1536-well black wall/clear bottom plates using a Multidrop Combi (Thermo Fisher Scientific, Waltham, MA) dispenser. After the assay plates were incubated at 37 C and 5% CO2 for 5 h, 23 nL of compounds dissolved in DMSO, positive controls or DMSO only was transferred to the assay plate by a Pintool station (Kalypsys, San Diego, CA). The assay plates were incubated at 37C for 16 h. After 1 uL of LiveBLAzerTM B/G FRET substrate was added using a Bioraptr Flying Reagent Dispenser (FRD) workstation (Beckman Coulter, Indianapolis, IN), the plates were incubated at room temperature for 2 h, and fluorescence intensity was measured by an Envision plate reader (PerkinElmer, Shelton, CT). For cell viability readout that measures cytotoxicity, 4uL/well of CellTiter-Glo reagent was added into the assay plates using a Bioraptr FRD. After 30 min incubation at room temperature, the luminescence intensity in the plates was measured using a ViewLux plate reader (PerkinElmer).
(qHTS replaces the single test concentration by a dilution series.)
Turning to `CC(C)=CCC1=C(O)c2ccccc2C(=O)C1=O`, the “viability change, negative = cytotoxic” value is -17.7% (inactive).

`O=C1OC2(c3ccc(O)cc3Oc3cc(O)ccc32)c2ccc(N=C=S)cc21`: the “viability change, negative = cytotoxic” value was -8.27% [at 81.1 µM] (inactive). Still for that read-out and setting: next, `CC(=O)OCC=C(C)C`: 25.9% (inactive); `CCc1cccc(CC)c1NC(=O)CN(CC(=O)O)CC(=O)O`: 2.24% (inactive); `CCCCCCCCCCCC(=O)OCC(C)OC(=O)CCCCC(=O)O` (stereo not given): -7.69% (inactive). Same read-out and setting: the same measure for `CC(C)NC[C@@H](O)COc1ccc(CC(N)=O)cc1`: -0.328% (inactive); for `COC(=O)c1ccccc1C`: -7.79% (inactive). The same measure, in the same setting: next, `COc1cc2nc(N3CCN(C(=O)c4ccco4)CC3)nc(N)c2cc1OC`: -21.7% [at 29.1 µM] (inactive); `CCCCCC/C=C\CCCCCCCC(=O)O`: 7.74% (inactive). For `O=[N+]([O-])c1ccc(F)c(Cl)c1`, the “viability change, negative = cytotoxic” value is 1.35% (inactive).

For the compound `C=Cc1cccc(C)c1`, the “viability change, negative = cytotoxic” value is 5.38% (inactive). Consider `CCCC(=O)OCOC(=O)C1=C(C)NC(C)=C(C(=O)OC)C1c1cccc(Cl)c1Cl` (stereo not given), for which the “viability change, negative = cytotoxic” value was 6.36% (inactive).

Turning to `OC1CCCc2ccccc21` (stereo not given), the “viability change, negative = cytotoxic” value is 46.1% [at 81.1 µM] (inactive).

With `O=C(Nc1ccc2c(O)c(N=Nc3ccc(N=Nc4ccc(S(=O)(=O)O)cc4)cc3)c(S(=O)(=O)O)cc2c1)c1ccccc1`, the “viability change, negative = cytotoxic” value is -15.7% (inactive). On the same count and under the same terms, the same measure for `O=c1oc2cc(O)ccc2c2oc3cc(O)ccc3c12`: -12.6% (inactive); for `CCC(COC(=O)CCS)(COC(=O)CCS)COC(=O)CCS`: -1.97% (inactive). For `COc1cccc(OC)c1C(=O)O`, the “viability change, negative = cytotoxic” value is 2.56% (inactive). Regarding `O=S(=O)(O)c1ccccc1/C=C/c1ccc(-c2ccc(/C=C/c3ccccc3S(=O)(=O)O)cc2)cc1`, the “viability change, negative = cytotoxic” value is 23.5% (inactive). Same read-out and setting: the same measure for `COc1cc(C)ccc1O`: 1.88% (inactive); for `C[Si](Cl)(c1ccccc1)c1ccccc1`: -0.148% (inactive); for `CC(C)CCCCCOC(=O)CCS`: 27.2% (inactive). With `CC(C)(C)c1ccc(C(O)CCCN2CCC(C(O)(c3ccccc3)c3ccccc3)CC2)cc1` (stereo not given), the Potency is 10.6 µM (active). With `C=CCn1c(=O)n(CC=C)c(=O)n(CC=C)c1=O`, the “viability change, negative = cytotoxic” value was -11% (inactive).

For the compound `CC(C(=O)O)c1ccc2c(c1)[nH]c1ccc(Cl)cc12` (stereo not given), the “viability change, negative = cytotoxic” value is -19.3% (inactive).

On to `CCO[Si](OCC)(OCC)OCC`, for which the “viability change, negative = cytotoxic” value was 27% [at 81.1 µM] (inactive). Same read-out and setting: the same measure for `CCOc1ccc2ccccc2c1C(=O)N[C@@H]1C(=O)N2[C@@H]1SC(C)(C)[C@@H]2C(=O)O`: 4.42% (inactive); for `Cc1cccc2cccnc12`: 22.3% (inactive). The same measure, in the same setting: the same measure for `COC1=C(OC)C(=O)C(CCCCCCCCCCO)=C(C)C1=O`: 17.5% (inactive). For `O=C1CCc2ccc(OCCCCN3CCN(c4cccc(Cl)c4Cl)CC3)cc2N1`, the Potency was 13.3 µM (active). With `Oc1c(I)cc(Cl)c2cccnc12`, the “viability change, negative = cytotoxic” value is -14.2% (inactive). On the same count and under the same terms, next, `CC1(C)CCC[C@]2(C)[C@H]3CCO[C@]3(C)CC[C@@H]12`: -13.7% (inactive). As to `CC(=O)[C@H]1CC[C@H]2[C@@H]3CCC4=CC(=O)CC[C@]4(C)[C@H]3CC[C@]12C`, the “viability change, negative = cytotoxic” value was -14% (inactive). Same read-out and setting: next, `OC12N=C(c3ccccc3)SC1Cc1cc(Cl)ccc12` (stereo not given): 2.45% (inactive); `CN1CCCCC1CCN1c2ccccc2Sc2ccc(S(C)=O)cc21` (stereo not given): -20.8% (inactive). Turning to `O=C1NC(=O)[C@@H]2CC=CC[C@H]12`, the Potency was 21.9 µM (active). With `CCCCCCC1CCCC(=O)O1` (stereo not given), the “viability change, negative = cytotoxic” value was -5.43% (inactive). On the same count and under the same terms, next, `O=C1C(c2[nH]c3ccc(S(=O)(=O)O)cc3c2O)=Nc2ccc(S(=O)(=O)O)cc21`: -5.3% (inactive); `Cc1cccc(C)c1NC(=O)c1ccc(N)cc1`: -2.67% (inactive). In the case of `O=C(O)Cc1ccccc1Nc1c(Cl)cccc1Cl`, the Potency entry was “inactive”. On to `Sc1nc2ccccc2s1`, for which the “viability change, negative = cytotoxic” value is -0.976% (inactive).
